Screens from PubChem BioAssay.
Rows were chosen to be rich in hits. Some 3.1% of all compounds tested hit in one or more screens of this group.
HSF1 activator – increases HSF-1 driven luciferase reporter signal | NIH3T3-HGL HSF-1 luciferase reporter, MG132, 8 h; 100% = twice DMSO control signal | activation, % at 9 µM | actives 1.7% (n = 300,000) | AID 504408;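 active means mean replicate activation of at least 50% with a set share of replicates each reaching 50%; inconclusive means only one of those two conditions met; inactive means mean below 50% and too few replicates reaching it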;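 further: 0% = median of the neutral control wells and 100% = twice that signal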
HIF activator – HIF pathway transcriptional activation | actives 0.32% (n = 300,000) | AID 1910 | activation, % at 7.5 µM (by protocol) | U2OS HRE-luciferase reporter, luminescence; normalized: DMSO 0%, desferrioxamine 100%;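 active means mean activation of at least 10% of the iron chelator positive control signal, with at least half of replicates also reaching 10%; inconclusive means mean and replicate majority disagree about reaching 10%; inactive means mean and most replicates under 10%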
HSF1 inhib – HSF1 inhibition; NIH3T3-HGL HSE-luciferase, MG132-induced, luminescence 8 h; hits give low values; activity change, negative = inhibition, % at 7.5 µM (by protocol); actives 0.77% (n = 300,000); AID 2098;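 active means more than half of replicate wells show activity change below -50%, luminescence cut by over half; inconclusive means some wells, but at most half, below -50%; inactive means no replicate well below -50%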;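 further: luciferase reports HSF-1 transcriptional activity via heat shock element; 0% = median of DMSO wells and -100% = zero luminescence signal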
ARNT-TACC3 inh – disrupts binding between human ARNT and TACC3; Q9Y6A5; AlphaScreen His-ARNT PAS-B/GST-TACC3 binding, luminescence; TACC3 fragment carries E629A point mutation; inhibition, % at 9.99 µM; actives 0.66% (n = 390,000); AID 623870;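 active means mean inhibition of replicates at least 50% and at least half of replicates each reaching 50%; inconclusive means half or more replicates reach 50% but mean below 50%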;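 further: 0% = complete ARNT plus TACC3 wells and 100% = ARNT alone without TACC3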
HSP90 inh – blocks HSP90-mediated luciferase refolding in reticulocyte lysate. Rabbit reticulocyte lysate, luciferase refolding luminescence, 3 h. inhibition, % at 5.6 µM. actives 0.91% (n = 290,000). AID 1789;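 active means inhibition above the screen-wide mean plus 3 SD, computed separately per campaign, cut at about 16% in these data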;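 further: 0% = DMSO wells and 100% = 60 µM geldanamycin wells; inhibitors lower the luminescence because luciferase stays unfolded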
HSP90 confirm – HSP90 inhibition, confirmation assay; shares compounds with HSP90 inh; actives 64% (n = 2,300); AID 1846; inhibition, % at 5.9 µM; rabbit reticulocyte lysate, luciferase refolding luminescence, 3 h; in the data active means inhibition above about 18%;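 further: 0% = vehicle wells and 100% = reference inhibitor wells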
luciferase ctr – firefly luciferase inhibition, HSP90 counter-screen. purified native firefly luciferase, luminescence. AID 1847. inhibition, % at 5.9 µM. shares compounds with HSP90 inh. actives 48% (n = 2,300);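 active means inhibition above the mean inhibition of all tested sample wells plus 3 SD, cut at about 10% in these data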;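 further: 0% = DMSO with luciferase and 100% = wells lacking luciferase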
Target sequence (P08659 whole entry, looked up): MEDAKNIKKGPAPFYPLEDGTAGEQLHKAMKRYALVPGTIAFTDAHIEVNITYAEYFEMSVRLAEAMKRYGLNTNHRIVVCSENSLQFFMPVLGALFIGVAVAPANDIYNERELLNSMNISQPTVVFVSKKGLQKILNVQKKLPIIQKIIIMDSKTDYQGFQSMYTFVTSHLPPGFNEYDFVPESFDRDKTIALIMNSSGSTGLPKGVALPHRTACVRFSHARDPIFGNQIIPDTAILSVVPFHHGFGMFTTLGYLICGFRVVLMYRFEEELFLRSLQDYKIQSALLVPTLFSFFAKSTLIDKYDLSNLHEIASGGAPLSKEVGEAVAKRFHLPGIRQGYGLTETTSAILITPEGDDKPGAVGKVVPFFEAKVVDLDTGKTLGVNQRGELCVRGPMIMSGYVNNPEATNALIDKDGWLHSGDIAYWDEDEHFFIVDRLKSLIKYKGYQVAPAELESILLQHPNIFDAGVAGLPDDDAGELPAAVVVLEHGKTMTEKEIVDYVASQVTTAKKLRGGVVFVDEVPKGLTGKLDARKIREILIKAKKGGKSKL
Active calls of the source: *.

Screening CCC(=O)Nc1ccccc1C(=O)OCC(=O)c1ccccc1 returned HSF1 activator 79*, HIF activator 4, HSF1 inhib 35, ARNT-TACC3 inh -63, HSP90 inh 52*, HSP90 confirm 66* and luciferase ctr -30.
For Cc1cc(C)cc(Nc2ncc3c(n2)CCCC3=O)c1 the results were HSF1 activator 27, HIF activator -2, HSF1 inhib 9, ARNT-TACC3 inh 2, HSP90 inh 17*, HSP90 confirm 43* and luciferase ctr 23*.
`COc1cccc(S(=O)(=O)N[C@H]2CC[C@@H](CC(=O)NCc3ccccc3)O[C@@H]2CO)c1` gave ARNT-TACC3 inh -3.
CC(C)(C)n1ncc2c(=O)n(CC(=O)OCc3ccccc3)cnc21 was read as HSF1 activator -74, HIF activator -1, HSF1 inhib -73*, ARNT-TACC3 inh 21, HSP90 inh 84*, HSP90 confirm 91* and luciferase ctr 89*.
CCOC(=O)c1c(-c2ccc(C)o2)csc1NC(=S)NC(=O)c1ccccc1Br was read as HSF1 activator 85*, HIF activator 0, HSF1 inhib 82, ARNT-TACC3 inh 4, HSP90 inh 21*, HSP90 confirm 5 and luciferase ctr -6.
Screening Cc1ccc(NS(=O)(=O)c2ccc(NC(=O)CSc3ccc(Cl)cc3)cc2)c(C)c1 returned HSF1 activator 19, HIF activator 0, HSF1 inhib 21, ARNT-TACC3 inh -4 and HSP90 inh 2.
For O=C(Cn1cc(C(=O)c2ccco2)c2ccccc21)NC1CC1 the results were HSF1 activator 2, HIF activator 0, HSF1 inhib 0, ARNT-TACC3 inh -3, HSP90 inh 25*, HSP90 confirm -9 and luciferase ctr -11.
Cc1cccc(NC(=S)NC(=O)/C=C/c2ccco2)n1 was read as HSF1 activator 43, HIF activator 3, HSF1 inhib 31, HSP90 inh 18*, HSP90 confirm 0 and luciferase ctr -8.
Screening Cc1cc(C)c2nc(N3CCC(C(=O)NCCCN4CC(C)CC(C)C4)CC3)sc2c1 (stereo not drawn) returned HSF1 activator -37, HIF activator 0, HSF1 inhib -31, HSP90 inh 31*, HSP90 confirm 40* and luciferase ctr 6.
`O=C(Cc1ccccc1)Nc1ccc2c(c1)OC1(CCCC1)O2` gave ARNT-TACC3 inh 7.
Screening CC(C)NC(=O)N(C)C[C@H]1Oc2ccc(NC(=O)CCC(F)(F)F)cc2CC(=O)N([C@@H](C)CO)C[C@H]1C returned ARNT-TACC3 inh -2.
For N#CC(C#N)=c1ccc2c(c1)NC1(CCCCC1)N=2 the results were HSF1 activator 8, HIF activator 0, HSF1 inhib 1, ARNT-TACC3 inh 27, HSP90 inh 52*, HSP90 confirm 7 and luciferase ctr 1.
For O=C(O)c1ccc(S(=O)(=O)/N=C2\C=C(Nc3ccccc3F)C(=O)c3ccccc32)cc1 the results were HSF1 activator 65*, HIF activator -1, HSF1 inhib 51, HSP90 inh 92*, HSP90 confirm 94* and luciferase ctr -15.
COc1ccccc1C(NC(C)=O)c1cc(Cl)c2cccnc2c1O (stereo not drawn) was read as HSF1 activator -46, HIF activator 0, HSF1 inhib -46, ARNT-TACC3 inh 7, HSP90 inh 24*, HSP90 confirm 14 and luciferase ctr -11.
C#CCn1cc(/C=C2\NC(=O)NC2=O)c2ccccc21 was read as HSF1 activator 0, HIF activator 1, HSF1 inhib -1, ARNT-TACC3 inh -27, HSP90 inh 67*, HSP90 confirm 53* and luciferase ctr -9.
CO[C@@H]1CN(C)C(=O)c2cc(NC(C)=O)ccc2OC[C@@H](C)N(C(=O)c2ccccn2)C[C@@H]1C was read as ARNT-TACC3 inh -3.
Screening Nc1c(-c2ccc(Cl)cc2)cnn1-c1cccc(C(F)(F)F)c1 returned HSF1 activator 30, HIF activator 2, HSF1 inhib 14, ARNT-TACC3 inh -1 and HSP90 inh -5.
CCOc1ccc2nc(COC(=O)c3cccs3)c(C(C)=O)[n+]([O-])c2c1 was read as HSF1 activator 6, HIF activator -1, HSF1 inhib -7, ARNT-TACC3 inh 5, HSP90 inh 29*, HSP90 confirm -5 and luciferase ctr -11.
`Cn1cc(CN2CCCC(C(=O)Nc3cccc(-c4cc5ccccc5[nH]4)c3)C2)cn1` (stereo not drawn) gave HSF1 activator -2, HIF activator -1, HSF1 inhib 1, ARNT-TACC3 inh 31, HSP90 inh 23*, HSP90 confirm 7 and luciferase ctr -11.
For CCC(=O)Nc1cccc(-c2cc3ccccc3oc2=O)c1 the results were HSF1 activator -37, HIF activator 0, HSF1 inhib -30, ARNT-TACC3 inh 1, HSP90 inh 19*, HSP90 confirm 32* and luciferase ctr 19*.
For CCOC(=O)CN1C(=O)S/C(=C/c2ccc3c(c2)n(C)c(=O)n3C)C1=O the results were HSF1 activator -44, HIF activator 3, HSF1 inhib -27, ARNT-TACC3 inh -6 and HSP90 inh 2.
Screening CCC(=O)N[C@H]1C=C[C@H](CC(=O)NCC2CCCCC2)O[C@@H]1CO returned ARNT-TACC3 inh -24.
COc1ccccc1-c1cc(C(F)(F)F)nc(S(=O)(=O)CCCC(=O)Nc2cccnc2Cl)n1 was read as ARNT-TACC3 inh -4 and HSP90 inh 3.
Screening Cn1nnnc1SCC(=O)Nc1nn(-c2ccccc2)nc1C(N)=O returned HSF1 activator -11, HIF activator 0, HSF1 inhib -3, ARNT-TACC3 inh 2 and HSP90 inh 3.
For Nc1nnc(-c2ccccc2[N+](=O)[O-])o1 the results were HSF1 activator -26, HIF activator -2, HSF1 inhib -14, ARNT-TACC3 inh -1, HSP90 inh 30*, HSP90 confirm -2 and luciferase ctr -9.
For Cc1ccccc1-c1nc(-c2cccnc2)no1 the results were HSF1 activator 43, HIF activator 2, HSF1 inhib 27, ARNT-TACC3 inh -4 and HSP90 inh 5.
COCC#Cc1cnc2c(c1)C(=O)N([C@H](C)CO)C[C@H](C)[C@H](CN(C)C(=O)C1CC1)O2 was read as ARNT-TACC3 inh -2.
For COCC#Cc1cnc2c(c1)C(=O)N([C@H](C)CO)C[C@H](C)[C@H](CN(C)S(C)(=O)=O)O2 the results were ARNT-TACC3 inh -3.
